{"source": "PubChem BioAssay AID651821", "about": "(The Scripps Research Institute Molecular Screening Center, 2012)", "note": "Among all 370,000 compounds or so, about 4,700 (1.3%) were called active. Many of the other results were omitted from the sample, so actives are more common in it than they were. Unmarked numbers belong to inactive results.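 Rule for the calls: active = inhibition above the plate cutoff, the mean of all test compounds on that plate plus 3 SD (cut at about 35% in these data); inactive = the rest.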", "data": [{"assay": "small molecules binding CAG repeat RNA – biochemical, fluorescence, primary screen (AID 651821);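 note: 0% = DMSO alone and 100% = 100 µM mitoxantrone as full dye displacement; higher means more dye released from RNA so lower well fluorescence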", "conditions": "r(CAG) RNA repeat, TO-PRO-1 dye displacement fluorescence; at 3 µM; active compounds read high", "values": [{"smiles": "COc1ccccc1-c1ccc([C@@H]2C[C@H]3[C@H](CON3C)CN2S(=O)(=O)c2cc(Cl)cc(Cl)c2)cc1", "inhibition": "5.7%"}, {"smiles": "Cc1cccc(C)c1NC(=O)C(c1cccc2ccccc12)n1c(=O)c(-c2ccco2)nc2ccccc21", "note": "(configuration not stated)", "inhibition": "43.8% (active)"}, {"smiles": "Cc1c(C)c2c(OCC(=O)NCCCO)cc3c(c2oc1=O)CCC(C)(C)O3", "inhibition": "-6.81%"}, {"smiles": "COc1ccccc1C(=O)NC1CCCCN(C(C)C)C1=O", "note": "(configuration not stated)", "inhibition": "-0.3%"}, {"smiles": "COc1cccc(NC(=O)c2ccccc2N(Cc2ccccc2)S(C)(=O)=O)c1", "inhibition": "4.73%"}, {"smiles": "CN(C(=O)COC(=O)c1cc(-c2ccco2)nc2ccccc12)C1CCS(=O)(=O)C1", "note": "(configuration not stated)", "inhibition": "42.3% (active)"}, {"smiles": "COC(=O)c1c(-c2ccc(OC)cc2)c2c(c3c4cc(OC)ccc4n(S(=O)(=O)c4ccc(F)cc4)c13)C(=O)N(C)C2", "inhibition": "14.1%"}, {"smiles": "COC(=O)Cc1nnn2c1[C@H](C)[C@H](c1ccccc1[N+](=O)[O-])OCC2", "inhibition": "2.71%"}, {"smiles": "O=C(CN(c1cc(C(F)(F)F)ccc1Cl)S(=O)(=O)c1ccccc1)NCc1cccnc1", "inhibition": "-7.03%"}, {"smiles": "COc1ccccc1Cc1c(-c2ccc(F)cc2)nc2ccc(C)cn12", "inhibition": "6.12%"}, {"smiles": "O=C(NCc1cccs1)C1CCCN(S(=O)(=O)c2ccc([N+](=O)[O-])cc2)C1", "note": "(configuration not stated)", "inhibition": "1.56%"}, {"smiles": "COC(=O)C[C@@H]1CC[C@@H]2[C@H](COc3ccc(NC(=O)c4cccc(F)c4)cc3C(=O)N2C)O1", "inhibition": "-0.86%"}, {"smiles": "O=C(C1=C(O)C(=O)N(c2ncccn2)C1c1cccs1)c1ccco1", "note": "(configuration not stated)", "inhibition": "-0.3%"}, {"smiles": "CC(C)OC(=O)c1ccc(COc2ccc3ccc(=O)oc3c2)o1", "inhibition": "-0.52%"}, {"smiles": "C=CCn1c(SCC(N)=O)nnc1-c1ccccc1OC", "inhibition": "2.58%"}, {"smiles": "COC(=O)Cc1nnn2c1[C@H](C)[C@H](c1ccccc1Br)OCC2", "inhibition": "2.7%"}, {"smiles": "O=C(Nc1ccc2c(c1)CCC2)c1cccc(S(=O)(=O)Nc2ccccc2Cl)c1", "inhibition": "57.2% (active)"}, {"smiles": "COCC(=O)N[C@@H]1C[C@@H]2O[C@@H](CO)CC[C@@H]2O[C@@H]1CCc1ccc(-c2ccccc2)cc1", "inhibition": "-0.99%"}, {"smiles": "CCCc1ccc(OCC(=O)NNC(=S)NC(=O)c2ccco2)cc1", "inhibition": "36.2% (active)"}, {"smiles": "CCN1C(=O)[C@@H]2[C@@H]3CN(S(=O)(=O)c4ccccc4C)[C@@H](c4ccc(Cl)cc4)[C@@H]3C(=O)C[C@@H]2C1=O", "inhibition": "8.04%"}, {"smiles": "Cc1ccc(C)c(Cn2nnc3c(=O)[nH]c(C(=O)Nc4ccc(F)cc4)nc32)c1", "inhibition": "60.2% (active)"}, {"smiles": "CCC(=O)Nc1ccc2c(c1)C(=O)N(C)[C@H]1CC[C@H](CC(=O)NCCOC)O[C@@H]1CO2", "inhibition": "-0.44%"}]}]}
